Results: the supplement of paper PMC6555819

Columns and labels:
Test in all cases: PBM binding z-score (relative to random genomic background probes); higher = stronger binding; sequences stand for … in GC…GCGATTGACAGCGTAGAATGAAGG
[1] = test system: PPARg:RXRa DBDmut IVT, anti-RXR (DBD mutation: RXRa K156A/R161A, NR concentration 270 nM, RXRa partner concentration 90 nM)
Procedure, shortened: (§1)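 On custom Agilent 4×180K arrays, double-stranded probes with 34-nt variable regions carried direct-repeat seeds, single-nucleotide variants, half-site ablations or random human genomic background. Ligand-free nuclear receptor dimers were applied for 1 h, and binding was read with antibodies against each partner (one per run). Binding z-scores come from regression-normalized fluorescence, with the random background probes as reference.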

[2] = test system: PPARg:RXRa IVT, anti-PPARg (NR concentration 270 nM, RXRa partner concentration 90 nM)
Procedure, shortened: as §1

[3] = test system: PPARg DBDmut:RXRa IVT, anti-PPARg (DBD mutation: PPARg1 K132A/R137A, NR concentration 270 nM, RXRa partner concentration 90 nM)
Procedure, shortened: as §1

[4] = test system: PPARg DBDmut IVT, anti-PPARg (DBD mutation: PPARg1 K132A/R137A, NR concentration 270 nM)
Procedure, shortened: as §1

[5] = test system: PPARg homodimer (NR concentration 180 nM)
Procedure, shortened: as §1

[6] = test system: PXR:RXRa (NR concentration 270 nM, RXRa partner concentration 90 nM)
Procedure, shortened: as §1

[7] = test system: PXR homodimer (NR concentration 270 nM)
Procedure, shortened: as §1

[8] = test system: RARa:RXR (NR concentration 270 nM, RXRa partner concentration 90 nM)
Procedure, shortened: as §1

[9] = test system: RARa homodimer (NR concentration 270 nM)
Procedure, shortened: as §1

[10] = test system: RARb:RXRa (NR concentration 270 nM, RXRa partner concentration 90 nM)
Procedure, shortened: as §1

Row | Sequence | PBM binding z-score [1] | PBM binding z-score [2] | PBM binding z-score [3] | PBM binding z-score [4] | PBM binding z-score [5] | PBM binding z-score [6] | PBM binding z-score [7] | PBM binding z-score [8] | PBM binding z-score [9] | PBM binding z-score [10]
1 | ACCAGCAGGCCAAGGGTCACTCAAGATTAGTCCG | -0.293 | 2.57 | -0.621 | -0.244 | 2.32 | 2.95 | -0.192 | 3.93 | 0.0192 | 3.37
2 | AGTAGCAGGCCAAGGGTCACTCAAGATTAGTCCG | 0.462 | 3.88 | -0.464 | -0.976 | 1.7 | 3.19 | -0.0466 | 4.3 | 0.186 | 3.65
3 | CGAACTAGGTGATTGACAGGACAGTGAATAGTAA | 6.28 | 5.92 | 0.852 | 0.609 | 0.553 | -0.082 | 0.228 | 0.0788 | 0.46 | 0.167
4 | GCTCGGAGGACAAGGTCACAGCTTTGTCCGTAGA | 0.831 | 3.16 | 0.822 | -0.625 | 2.33 | 3.9 | 0.00215 | 4.35 | 0.243 | 4.21
5 | CAAACTAGGTCAAAGGTCAACGTCGAGCCAACCA | 8.88 | 9.1 | 3.12 | 5.08 | 10.7 | 7.11 | 1.82 | 9.16 | 5.04 | 5.88
6 | ATCTCTAGGTCAAAGTTCAGTGAATCCCGAGGAT | 6.47 | 6.91 | 3.49 | 3.22 | 3.06 | 5.29 | 2.76 | 6.71 | 1.52 | 4.58
7 | CCTGCTAGGTCAATGGTCAGCTCAAGCAGCTCGC | 4.38 | 4.13 | 2.6 | -0.398 | 1.12 | 0.974 | -0.482 | 1.88 | -0.428 | 3.79
8 | TCAGATAGGTAAAGGTGAAAGTCGAACGATATGA | 2.81 | 2.22 | 0.559 | 0.38 | 1.31 | 0.975 | 0.0879 | 1.75 | 0.371 | 2.16
9 | CAAAATAGGTCAAGAGGTCAAAGTCCGCTTCCCG | 7.42 | 7.83 | 2.31 | 1.62 | 5.84 | 6.31 | 2.24 | 7.5 | 2.71 | 5.7
10 | ACTCGGGGGACAAAGGTCAGAGCTACGCCAGTGA | 2.49 | 5.75 | 7.4 | 7.53 | 5.43 | 5.36 | 1.26 | 6.35 | 2.37 | 4.91
11 | TAGCCTAGGTGATTGGGCCAGTATAGTACGCATC | 0.598 | 1.35 | -0.207 | -0.683 | -0.347 | -0.55 | -0.684 | -0.276 | -0.504 | -0.13
12 | GATACAGGGTGAGCTAGAGGCCAGAGTATGGAAA | 0.274 | 0.614 | -0.0983 | -0.828 | -0.261 | -0.31 | -0.845 | 0.0105 | -0.483 | 0.744
13 | CTAACTAGGTCACAGAGGTCAAAGTCCGTGCGTA | 8.94 | 9.17 | 7.21 | 5.22 | 4.09 | 6.74 | 12.1 | 7.31 | 3.9 | 5.32
14 | CCTTACGGGTCTAGGTTATAGCACGGGTGGTACG | -0.763 | 0.098 | -1.1 | -0.738 | -0.385 | -0.387 | -0.0571 | 0.0446 | -0.0691 | 0.467
15 | TCTAGTTGGTCAAAGGCCACACACTCGAAATGCG | 2.18 | 3.17 | 0.393 | 0.329 | 1.01 | 0.772 | 0.0843 | 1.28 | 0.063 | 1.95
16 | CAATCTAGGTCAAAGGTCAAAGTCGAGCCAACCA | 8.91 | 9.32 | 3.79 | 6.44 | 3.41 | 6.92 | 1.82 | 8.3 | 1.8 | 5.89
17 | CCTACTGGGCCAAAACGGTCATTGATGCCGATAA | 2.93 | 2.65 | 0.0613 | 0.25 | 0.299 | -0.497 | -0.344 | -0.365 | -0.523 | 0.875
18 | ATATGTAGGTTAGCTGGGGTCATTCCGACTAGGC | 6.8 | 5.93 | 1.65 | 0.994 | 3.16 | 6.18 | 3.73 | 5.3 | 0.761 | 2.99
19 | CCTACTGGGCCAAAGGTCATTGACTCCAATGCTC | 5.27 | 7.13 | 0.277 | 0.152 | 2.5 | 5.52 | 1.32 | 6.16 | 0.485 | 4.53
20 | CCTGGCAGGCCAGGGTCACTCAAGCATTTCGCTT | -0.558 | 0.531 | -1.01 | -1.58 | 0.712 | 3.01 | -0.393 | 3.1 | -0.89 | 2.91
21 | AGTCAAAATTCACTAGGTAACGTAAGATTCAGCT | 1.45 | 2.58 | 1.21 | 0.716 | 1.09 | 0.12 | 0.568 | 1.48 | 1.44 | 0.258
22 | GCTGCTAGGTCAACTGAGGGTCAGCTAAAGCTCG | 4.93 | 4.17 | -0.389 | -0.635 | 4.56 | 4.5 | -0.492 | 5.93 | 0.262 | 4.83
23 | CCTACTGGGCCACGAAAGGTCCTTGATTCAGTGA | 5.26 | 4.89 | -0.745 | -0.678 | -0.351 | -0.149 | -0.492 | 0.131 | -0.655 | 0.686
24 | CCTACTGGGCCATTCAGAGGTCATCGATCATATG | 4.55 | 4.6 | 1.41 | -0.27 | 5.67 | 5.11 | 2.18 | 5.25 | 1.9 | 3.29
